PubChem BioAssay AID1159580 (chemical genetic matrix, 2015)
Screen size: about 5,500 compounds; about 2,000 (36%) were called active. Another 18% or so got no clear call; they are omitted. Cut-off read from the data, not from the text of the source: active = normalized growth mostly below about 0.91 (no sharp cut-off); inconclusive = no clear call, values can overlap the other calls; inactive = mostly above about 0.92. This is one part of the list.

Assay: chemical genetic growth profiling, strain panel (AID 1159580);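 note: tested at 20 µM; growth read once vehicle control cultures reached saturation at 30 °C; 1 = growth at the plate median or of vehicle wells; lower values mean less growth of the strain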
Settings: growth OD
[1] = S. cerevisiae deletion strains, locus YAL013W, strain DEP1, active compounds read low
[2] = S. cerevisiae deletion strains, locus YDR150W, strain NUM1, active compounds read low
[3] = S. cerevisiae deletion strains, locus YJR075W, strain HOC1, active compounds read low
[4] = S. cerevisiae deletion strains, locus YMR263W, strain SAP30, active compounds read low
[5] = S. cerevisiae deletion strains, locus YNL153C, strain GIM3, active compounds read low
[6] = S. cerevisiae deletion strains, locus YPL241C, strain CIN2, active compounds read low

Measured: normalized growth

CC1Cc2cc3c(cc2C(c2ccc(N)cc2)=NN1)OCO3 (centres undefined)
inactive: [1] 0.958 | S. cerevisiae deletion strains, locus YAL040C, strain CLN3, active compounds read low 0.946 | S. cerevisiae deletion strains, locus YCL061C, strain MRC1 (second series), active compounds read low 0.991 | [2] 0.995 | S. cerevisiae deletion strains, locus YDR363W, strain ESC2, active compounds read low 0.989 | S. cerevisiae deletion strains, locus YER002W, strain NOP16, active compounds read low 0.991 | [3] 0.97 | [4] 0.982 | [5] 0.979 | S. cerevisiae deletion strains, locus YNL175C, strain NOP13, active compounds read low 0.996 | S. cerevisiae deletion strains, locus YNL197C, strain WHI3, active compounds read low 0.999 | S. cerevisiae deletion strains, locus YNL224C, strain SQS1, active compounds read low 0.996 | [6] 0.986

CCCSP(=O)(OCC)SCCC
inactive: [1] 1.01 | S. cerevisiae deletion strains, locus YBR021W, strain FUR4, active compounds read low 1 | S. cerevisiae deletion strains, locus YBR229C, strain ROT2, active compounds read low 1.02 | S. cerevisiae deletion strains, locus YCL029C, strain bik1, active compounds read low 0.988 | S. cerevisiae deletion strains, locus YDL035C, strain GPR1, active compounds read low 1.02 | S. cerevisiae deletion strains, locus YDL074C, strain BRE1, active compounds read low 1.07 | S. cerevisiae deletion strains, locus YDL101C, strain DUN1, active compounds read low 1.02 | S. cerevisiae deletion strains, locus YDL134C, strain PPH21, active compounds read low 1.02 | S. cerevisiae deletion strains, locus YDL185W, strain tfp1, active compounds read low 0.984 | S. cerevisiae deletion strains, locus YDL192W, strain arf1, active compounds read low 0.988 | S. cerevisiae deletion strains, locus YDR101C, strain arx1, active compounds read low 0.99 | [2] 1.02 | S. cerevisiae deletion strains, locus YDR162C, strain NBP2, active compounds read low 1.02 | S. cerevisiae deletion strains, locus YDR318W, strain mcm21, active compounds read low 0.995 | S. cerevisiae deletion strains, locus YDR388W, active compounds read low 0.995 | S. cerevisiae deletion strains, locus YDR502C, strain sam2, active compounds read low 0.996 | S. cerevisiae deletion strains, locus YEL061C, strain CIN8, active compounds read low 1.02 | S. cerevisiae deletion strains, locus YER110C, active compounds read low 0.983 | S. cerevisiae deletion strains, locus YER155C, strain BEM2, active compounds read low 1.03 | S. cerevisiae deletion strains, locus YER167W, strain BCK2, active compounds read low 0.994 | S. cerevisiae deletion strains, locus YGL078C, strain dbp3, active compounds read low 0.964 | S. cerevisiae deletion strains, locus YGL086W, strain mad1, active compounds read low 0.994 | S. cerevisiae deletion strains, locus YGL248W, strain PDE1, active compounds read low 1.03 | S. cerevisiae deletion strains, locus YGR078C, strain PAC10, active compounds read low 1.02 | S. cerevisiae deletion strains, locus YGR135W, strain pre9, active compounds read low 0.98 | S. cerevisiae deletion strains, locus YGR229C, strain SMI1, active compounds read low 1.03 | S. cerevisiae deletion strains, locus YGR252W, strain gcn5, active compounds read low 0.927 | S. cerevisiae deletion strains, locus YHR030C, strain SLT2, active compounds read low 1.02 | S. cerevisiae deletion strains, locus YHR079C, strain IRE1 (second series), active compounds read low 0.982 | S. cerevisiae deletion strains, locus YHR094C, strain hxt1, active compounds read low 0.978 | S. cerevisiae deletion strains, locus YHR129C, strain ARP1, active compounds read low 1.02 | S. cerevisiae deletion strains, locus YHR200W, strain rpn10, active compounds read low 0.982 | S. cerevisiae deletion strains, locus YIL066C, strain RNR3, active compounds read low 1.03 | S. cerevisiae deletion strains, locus YIL073C, strain SPO22, active compounds read low 0.996 | S. cerevisiae deletion strains, locus YIL125W, strain kgd1, active compounds read low 0.987 | S. cerevisiae deletion strains, locus YIR030C, strain dcg1, active compounds read low 0.976 | S. cerevisiae deletion strains, locus YJL095W, strain BCK1, active compounds read low 1.04 | S. cerevisiae deletion strains, locus YJL134W, strain LCB3, active compounds read low 1.01 | S. cerevisiae deletion strains, locus YJL168C, strain set2, active compounds read low 0.981 | S. cerevisiae deletion strains, locus YJL187C, strain SWE1 (second series), active compounds read low 1.01 | S. cerevisiae deletion strains, locus YJR043C, strain POL32, active compounds read low 1.02 | [3] 1.03 | S. cerevisiae deletion strains, locus YKL009W, strain mrt4, active compounds read low 1.01 | S. cerevisiae deletion strains, locus YKL068W, active compounds read low 0.996 | S. cerevisiae deletion strains, locus YKL085W, strain MDH1 (second series), active compounds read low 0.99 | S. cerevisiae deletion strains, locus YKL085W, strain MDH1, active compounds read low 0.99 | S. cerevisiae deletion strains, locus YKL190W, strain CNB1, active compounds read low 1 | S. cerevisiae deletion strains, locus YKR001C, strain vps1, active compounds read low 0.982 | S. cerevisiae deletion strains, locus YLR039C, strain RIC1, active compounds read low 1.02 | S. cerevisiae deletion strains, locus YLR058C, strain SHM2, active compounds read low 1.01 | S. cerevisiae deletion strains, locus YLR102C, strain apc9, active compounds read low 0.977 | S. cerevisiae deletion strains, locus YLR262C, strain YPT6, active compounds read low 1.02 | S. cerevisiae deletion strains, locus YLR268W, strain sec22, active compounds read low 0.994 | S. cerevisiae deletion strains, locus YLR330W, strain CHS5, active compounds read low 1.02 | S. cerevisiae deletion strains, locus YLR342W, strain FKS1 (second series), active compounds read low 0.995 | S. cerevisiae deletion strains, locus YLR371W, strain rom2, active compounds read low 0.981 | S. cerevisiae deletion strains, locus YLR418C, strain cdc73, active compounds read low 0.999 | S. cerevisiae deletion strains, locus YML016C, strain PPZ1, active compounds read low 1.02 | S. cerevisiae deletion strains, locus YML032C, strain rad52, active compounds read low 0.983 | S. cerevisiae deletion strains, locus YML124C, strain tub3, active compounds read low 0.989 | S. cerevisiae deletion strains, locus YMR078C, strain ctf18, active compounds read low 0.983 | S. cerevisiae deletion strains, locus YMR223W, strain ubp8, active compounds read low 0.974 | [4] 1.03 | S. cerevisiae deletion strains, locus YMR307W, strain GAS1, active compounds read low 1.01 | S. cerevisiae deletion strains, locus YNL067W, strain RPL9B, active compounds read low 1.02 | S. cerevisiae deletion strains, locus YNL128W, strain TEP1, active compounds read low 1.03 | [5] 1.02 | S. cerevisiae deletion strains, locus YNL233W, strain BNI4, active compounds read low 1.01 | S. cerevisiae deletion strains, locus YNL250W, strain rad50, active compounds read low 0.984 | S. cerevisiae deletion strains, locus YNL271C, strain bni1, active compounds read low 0.974 | S. cerevisiae deletion strains, locus YNL298W, strain CLA4, active compounds read low 0.977 | S. cerevisiae deletion strains, locus YNL307C, strain MCK1, active compounds read low 0.979 | S. cerevisiae deletion strains, locus YNL322C, strain KRE1, active compounds read low 1.01 | S. cerevisiae deletion strains, locus YNR052C, strain pop2, active compounds read low 0.971 | S. cerevisiae deletion strains, locus YOL006C, strain TOP1, active compounds read low 1.05 | S. cerevisiae deletion strains, locus YOL012C, strain htz1 0.903 | S. cerevisiae deletion strains, locus YOL147C, strain pex11, active compounds read low 0.991 | S. cerevisiae deletion strains, locus YOR061W, strain CKA2, active compounds read low 1.01 | S. cerevisiae deletion strains, locus YOR069W, strain VPS5, active compounds read low 1.01 | S. cerevisiae deletion strains, locus YOR136W, strain idh2, active compounds read low 0.998 | S. cerevisiae deletion strains, locus YOR144C, strain elg1, active compounds read low 0.999 | S. cerevisiae deletion strains, locus YOR184W, strain ser1, active compounds read low 0.975 | S. cerevisiae deletion strains, locus YOR316C, strain cot1, active compounds read low 0.99 | S. cerevisiae deletion strains, locus YPL055C, strain LGE1, active compounds read low 1.03 | [6] 1.01 | S. cerevisiae deletion strains, locus YPR119W, strain clb2, active compounds read low 0.985 | S. cerevisiae deletion strains, locus YPR141C, strain kar3, active compounds read low 0.987 | S. cerevisiae deletion strains, locus YPR163C, strain tif3, active compounds read low 0.986 | S. cerevisiae deletion strains, locus YPR167C, strain met16, active compounds read low 0.985 | S. cerevisiae deletion strains, strain wtn01, active compounds read low 0.987 | S. cerevisiae strains, strain wild type, active compounds read low 1.02
